Data on 5 compounds can be found in PubChem BioAssay.

Active and inactive are the calls of the source. Unless noted, how the calls were made is not given here.

Experiment [1] can be described thus: anti-His antibody binders, primary screen, artefact control for SMM control protein annotation, biochemical, small-molecule microarray, 635 nm fluorescence (AID 1128).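 Further: score merges feature fluorescence with signal-to-noise for each printed compound spot.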 To be noted: anti-His Alexa647 antibody binding, higher = more signal.
Experiment [2] has as its system Human papillomavirus type 1a E7 protein (residues 1-88). Description: HPV1a E7 small-molecule binders, primary screen, biochemical, small-molecule microarray, residues 1-88, 635 nm (AID 1129). To be noted: small-molecule microarray binding, fluorescence 635 nm; higher = more signal.
For experiment [3], the target named is Focal adhesion kinase 1 (Homo sapiens) (UniProt Q05397). Description: small-molecule microarray binders of FAK, primary screen, biochemical, 635/667 nm fluorescence, BSA, DTT (AID 1130).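 Further: composite of spot emission at 667 nm and signal to noise over triplicate slides.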 To be noted: PTK2 binding, 635 nm fluorescence, higher = more signal.
Focal adhesion kinase 1 (Homo sapiens), sequence (Q05397 whole entry, looked up): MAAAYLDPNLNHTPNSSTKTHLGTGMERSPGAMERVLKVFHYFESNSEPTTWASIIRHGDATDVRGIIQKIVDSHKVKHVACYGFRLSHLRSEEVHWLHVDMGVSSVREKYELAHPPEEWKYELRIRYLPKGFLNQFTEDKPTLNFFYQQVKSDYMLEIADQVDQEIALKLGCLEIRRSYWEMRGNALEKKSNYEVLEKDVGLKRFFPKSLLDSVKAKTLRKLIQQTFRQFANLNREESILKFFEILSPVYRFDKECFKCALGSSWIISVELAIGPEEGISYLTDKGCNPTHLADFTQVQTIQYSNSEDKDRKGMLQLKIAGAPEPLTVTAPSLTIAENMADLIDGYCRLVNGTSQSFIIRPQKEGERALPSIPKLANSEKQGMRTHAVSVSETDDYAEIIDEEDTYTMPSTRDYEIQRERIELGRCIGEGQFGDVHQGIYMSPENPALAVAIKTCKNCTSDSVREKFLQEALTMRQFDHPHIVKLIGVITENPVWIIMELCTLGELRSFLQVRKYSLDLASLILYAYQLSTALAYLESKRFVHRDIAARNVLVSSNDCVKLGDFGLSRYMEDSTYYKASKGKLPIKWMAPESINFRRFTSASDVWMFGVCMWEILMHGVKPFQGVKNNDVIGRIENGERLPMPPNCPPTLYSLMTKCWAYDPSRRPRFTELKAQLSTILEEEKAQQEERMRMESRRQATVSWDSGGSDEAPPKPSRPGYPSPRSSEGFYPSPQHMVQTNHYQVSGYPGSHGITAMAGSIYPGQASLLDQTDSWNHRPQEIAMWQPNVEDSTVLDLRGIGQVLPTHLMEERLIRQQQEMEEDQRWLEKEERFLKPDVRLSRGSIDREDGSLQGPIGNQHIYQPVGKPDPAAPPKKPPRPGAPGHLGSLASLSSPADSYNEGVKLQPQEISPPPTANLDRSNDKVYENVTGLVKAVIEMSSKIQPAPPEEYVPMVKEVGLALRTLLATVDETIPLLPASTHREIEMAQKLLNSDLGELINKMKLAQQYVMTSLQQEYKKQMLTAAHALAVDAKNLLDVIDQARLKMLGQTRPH
Experiment [4] has as its system Fibrinogen (Alexa647-labelled). The experiment can be described thus: fibrinogen binders on compound microarrays, profiling panel, artefact control for SMM control-protein annotation, biochemical, small-molecule microarray, 635/667 nm fluorescence (AID 1131).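 Further: z-score merges 667 nm fluorescence with per-spot signal-to-noise over triplicate slides.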 To be noted: fibrinogen-A647 binding fluorescence, higher = more signal.
Experiment [5] addresses Follistatin (Homo sapiens) (UniProt P19883). Description: follistatin binders on small-molecule microarrays, primary screen, biochemical, small-molecule microarray, 635/667 nm fluorescence (AID 1132). Conditions: FST binding, 635 nm fluorescence, higher = more signal.
The target in experiment [6] is Fibroblast growth factor 2 (Homo sapiens) (UniProt P09038). Description: FGF2 binders on small-molecule microarrays, primary screen, biochemical, small-molecule microarray, 635/667 nm fluorescence (AID 1133). Conditions: small-molecule microarray binding, FGF2, fluorescence 635/667; higher = more signal.
Fibroblast growth factor 2 (Homo sapiens), sequence (P09038 whole entry, looked up): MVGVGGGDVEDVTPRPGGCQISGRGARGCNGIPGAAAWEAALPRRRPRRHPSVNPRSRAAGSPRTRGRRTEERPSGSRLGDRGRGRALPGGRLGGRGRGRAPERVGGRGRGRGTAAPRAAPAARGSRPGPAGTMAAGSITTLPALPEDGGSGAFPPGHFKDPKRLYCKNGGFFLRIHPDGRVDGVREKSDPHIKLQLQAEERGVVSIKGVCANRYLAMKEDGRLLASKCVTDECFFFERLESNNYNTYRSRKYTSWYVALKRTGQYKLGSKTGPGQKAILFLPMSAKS
A short description of experiment [7]: mitochondrial membrane potential change in A549 cells, profiling panel, cell-based, JC-1 fluorescence, basal, 24 h, 100 nL (AID 1138).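 Further: A549 lung adenocarcinoma cells under basal conditions with no added stimulus; test concentration not given here.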 To be noted: higher = more signal.
In a further experiment the test system is Lefty1. The experiment can be described thus: Lefty1 binders on small-molecule microarrays, primary screen, biochemical, small-molecule microarray, 635/667 nm fluorescence (AID 1139). To be noted: small-molecule microarray binding, fluorescence 635/667; higher = more signal.
In experiment [8] the test system is wheat germ agglutinin (Triticum aestivum), Alexa647-labelled. The experiment can be described thus: wheat germ agglutinin binders on compound microarrays, profiling panel, artefact control for SMM control-protein annotation, biochemical, small-molecule microarray, 635/667 nm fluorescence (AID 1140).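 Further: score merges 667 nm feature emission with signal to noise over triplicate slides.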 To be noted: WGA-A647 binding, 635 nm fluorescence, higher = more signal.

Experiment [9] concerns the target Luciferin 4-monooxygenase (Photinus pyralis) (UniProt P08659). Description: firefly luciferase enzyme inhibitors, primary screen, biochemical, luminescence, purified enzyme, 2006 set (AID 1141).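 Further: cell-free assay with purified firefly luciferase at 100 ng per well in PBS; test concentration not given here.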 Conditions: SteadyGlo luminescence, 30 min, higher = more signal, called active from +8 up or from −8 down.
Experiment [10] has as its system Wnt5a (protein binding on small-molecule microarray). Description: Wnt5a binders on small-molecule microarray, primary screen, biophysical, 635/667 nm fluorescence (AID 1142).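 Further: fluorescence read at 667 nm with signal to noise per printed feature.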 Conditions: 635 nm fluorescence, higher = more signal.
The nature of experiment [11]: cell viability in Huh7 cells, primary screen, cytotoxicity control for HCV replication inhibitor project, CellTiter-Glo luminescence, basal, 48 h (AID 1143).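 Further: Huh7 hepatoma cells carrying a hepatitis C replication reporter with no stimulus; test concentration not given here.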 Conditions: Huh7 HCV replicon, higher = more signal, called active from +8 up or from −8 down.
The nature of experiment [12]: P. aeruginosa biofilm formation inhibitors, primary screen, PAO1 strain, BacTiter-Glo luminescence, LB-PBS (AID 1144). To be noted: 12 h, higher = more signal.
A short description of experiment [13]: CREB reporter modulators without forskolin, primary screen, cell-based, PC12, CRE-LacZ reporter, unstimulated (AID 1145). To be noted: no forskolin, luminescence, 4.5 h, higher = more signal, called active from +8 up or from −8 down.
The nature of experiment [14]: CREB reporter modulators under forskolin, primary screen, cell-based, PC12, CRE-LacZ reporter, forskolin-stimulated (AID 1146).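 Further: PC12 cells with 6xCRE LacZ reporter stimulated by forskolin 10 µM; beta-galactosidase reporter signal reflecting CREB driven transcription.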 Conditions: luminescence, 4.5 h, higher = more signal, called active from +8 up or from −8 down.
In experiment [15] the target is Streptavidin (Streptomyces avidinii) (UniProt P22629). Description: streptavidin binders on small-molecule microarray, primary screen, artefact control for SMM compound annotation, biophysical, 635/667 nm fluorescence (AID 1147).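 Further: signal reflects streptavidin binding to arrayed compounds as a control protein.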 Conditions: streptavidin binding, higher = more signal.
Streptavidin (Streptomyces avidinii), sequence (P22629 whole entry, looked up): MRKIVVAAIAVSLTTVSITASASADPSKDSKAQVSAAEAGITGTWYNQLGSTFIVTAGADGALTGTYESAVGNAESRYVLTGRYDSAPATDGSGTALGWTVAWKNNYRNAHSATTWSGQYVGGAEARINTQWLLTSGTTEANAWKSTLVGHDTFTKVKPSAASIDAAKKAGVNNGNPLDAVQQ
A short description of experiment [16]: small-molecule binders of probe aInhba, primary screen, biochemical, small-molecule microarray, 635/667 nm fluorescence (AID 1148).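 Further: score merges 667nm spot fluorescence with signal-to-noise for antibody binding to printed compounds.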 Conditions: higher = more signal.
In experiment [17] the target is Torsin-1A (Homo sapiens) (UniProt O14656). The experiment can be described thus: torsin A binders from cell lysate, primary screen, small-molecule microarray, wild-type, 635/667 nm (AID 1149). To be noted: COS7 hTOR1A-WT lysate, 635 nm fluorescence, higher = more signal.
Torsin-1A (Homo sapiens), sequence (O14656 whole entry, looked up): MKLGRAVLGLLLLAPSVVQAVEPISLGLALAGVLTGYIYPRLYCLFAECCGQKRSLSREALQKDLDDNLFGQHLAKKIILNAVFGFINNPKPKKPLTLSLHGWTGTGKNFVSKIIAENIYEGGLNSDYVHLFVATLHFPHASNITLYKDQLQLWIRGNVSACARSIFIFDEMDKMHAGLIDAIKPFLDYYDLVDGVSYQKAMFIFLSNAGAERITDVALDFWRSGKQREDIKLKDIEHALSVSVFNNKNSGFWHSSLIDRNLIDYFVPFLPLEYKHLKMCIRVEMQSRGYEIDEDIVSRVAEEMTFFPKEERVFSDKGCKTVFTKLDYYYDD
Experiment [18] has the same target. Description: small-molecule binders of mutant TOR1A in lysate, primary screen, cell lysate, small-molecule microarray, COS7 lysate, 635/667 nm fluorescence (AID 1150).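 Further: score pools 667 nm emission and signal to noise measuring lysate protein binding.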 To be noted: COS7 hTOR1A mutant lysate, 635 nm fluorescence, higher = more signal.
The subject of experiment [19] is Sonic hedgehog protein (Shh). The experiment can be described thus: small-molecule binders of Shh protein, primary screen, biochemical, small-molecule microarray, 635/667 nm fluorescence (AID 1151).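 Further: Shh protein binding to compounds spotted on small-molecule microarray slides; score combines spot fluorescence intensity with signal-to-noise across triplicate slides.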 Conditions: small-molecule microarray binding, 635 nm fluorescence; higher = more signal.

Follistatin (Homo sapiens), sequence (P19883 whole entry, looked up): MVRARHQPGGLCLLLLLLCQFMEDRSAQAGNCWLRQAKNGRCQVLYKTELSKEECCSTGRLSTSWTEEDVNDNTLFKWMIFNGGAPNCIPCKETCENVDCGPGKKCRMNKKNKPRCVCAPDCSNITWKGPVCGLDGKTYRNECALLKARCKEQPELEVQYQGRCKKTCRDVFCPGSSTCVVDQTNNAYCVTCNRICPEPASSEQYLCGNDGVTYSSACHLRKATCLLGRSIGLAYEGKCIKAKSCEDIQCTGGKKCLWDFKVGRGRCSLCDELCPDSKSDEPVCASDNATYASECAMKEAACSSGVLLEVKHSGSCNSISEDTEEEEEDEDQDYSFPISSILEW
Luciferin 4-monooxygenase (Photinus pyralis), sequence (P08659 whole entry, looked up): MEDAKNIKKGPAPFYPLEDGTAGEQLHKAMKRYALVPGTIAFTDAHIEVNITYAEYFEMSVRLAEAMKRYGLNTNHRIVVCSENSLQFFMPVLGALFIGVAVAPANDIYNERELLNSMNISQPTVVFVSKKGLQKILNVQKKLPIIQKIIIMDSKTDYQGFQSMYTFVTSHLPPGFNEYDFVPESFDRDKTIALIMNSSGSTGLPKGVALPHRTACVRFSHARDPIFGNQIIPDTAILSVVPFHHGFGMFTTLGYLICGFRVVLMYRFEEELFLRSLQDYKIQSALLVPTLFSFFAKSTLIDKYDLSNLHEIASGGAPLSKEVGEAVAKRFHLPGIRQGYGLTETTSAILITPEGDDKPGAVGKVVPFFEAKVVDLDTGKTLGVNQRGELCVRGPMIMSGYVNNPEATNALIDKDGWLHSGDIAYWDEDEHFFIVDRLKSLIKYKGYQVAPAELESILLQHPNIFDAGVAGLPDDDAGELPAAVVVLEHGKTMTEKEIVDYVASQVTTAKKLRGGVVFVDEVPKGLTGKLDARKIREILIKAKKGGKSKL

For `CCCCCCCCCCC(O)C1C=CC2C(=O)NC(=O)C2N1Nc1ccccn1` (stereo not given), the composite z-score in experiment [1] is 0.121; in [2], 0.749; in experiment [3], 0.675; in [4], 0.666; in experiment [5] it was -0.008; in [6], -1.4. Besides, the composite z-score with Lefty1 was -0.458; in experiment [8], 0.331; in experiment [10], -0.41; in experiment [15] it was 0.606; in experiment [16], -0.0087; in the experiment with Torsin-1A (Homo sapiens) [17], -1.17. In addition, the composite z-score with Torsin-1A (Homo sapiens) [18] is -0.213; in experiment [19] it was -0.478. Moreover, the z-score in experiment [7] was 0.706; in experiment [9], -0.765 (inactive); in experiment [11], -3.4 (inactive); in experiment [12], -1.27 (inactive); in experiment [13], 3.3 (inactive); in experiment [14], 0.383 (inactive).
Take `Cc1ccc(S[C@]2(C(=O)O)CC(=O)N(Cc3ccccc3C(F)(F)F)[C@@H]2c2ccc(CO)cc2)cc1`: the composite z-score in [1] was -0.916; in experiment [2], -0.543; in experiment [3], 0.0068; in experiment [4], -0.772; in experiment [5], -0.238; in experiment [6], -1.18. The composite z-score is -1.27 with Lefty1; -0.475 in experiment [8]; -0.297 in experiment [10]; -0.655 in experiment [15]; -0.113 in experiment [16]; 0.0183 with Torsin-1A (Homo sapiens) [17]. Besides, the results for the composite z-score (in the experiment with Torsin-1A (Homo sapiens) [18]; in experiment [19]) were 1.46 and -1.1, respectively. Further, the z-score in experiment [7] is 0.391; in [9], 0.989 (inactive); in experiment [11], 0.455 (inactive); in experiment [12] it was 0.231 (inactive); in experiment [13], 0.0279 (inactive); in [14], -0.369 (inactive).
Regarding `COCCCNC(=O)[C@@]1(C)c2ccccc2C(=O)N(c2ccc(C)cn2)[C@H]1c1ccc(CO)cc1`, the composite z-score in experiment [1] is -0.545; in experiment [2], -0.454; in experiment [3], -0.193; in experiment [4] it was -1.03; in experiment [5] it was -0.0423; in experiment [6], 0.204. Further, the composite z-score in the experiment with Lefty1 was -0.939; in experiment [8], 0.421; in experiment [10], -0.259; in experiment [15], -1.4; in experiment [16], -0.202; with Torsin-1A (Homo sapiens) [17] it was 0.152. Also, the composite z-score with Torsin-1A (Homo sapiens) [18] is -1.17; in experiment [19] it was -0.0308. Moreover, the z-score in experiment [7] was -0.9; in [9], 0.522 (inactive); in [11] it was 0.616 (inactive); in experiment [12], -0.252 (inactive); in experiment [13], 0.0279 (inactive); in experiment [14], 0.208 (inactive).
Consider `CN(C)C(=O)[C@@]1(Cc2ccccc2N=[N+]=[N-])N=C(c2ccc(OCCCO)cc2)O[C@H]1c1ccccc1N=[N+]=[N-]`, for which the composite z-score is 1.85 in experiment [1]; 1.19 in experiment [2]; 0.921 in experiment [3]; 0.887 in experiment [4]; 1.01 in experiment [5]; -0.118 in [6]. Besides, the composite z-score in the experiment with Lefty1 was determined as 0.16; in experiment [8], 0.98; in experiment [10] it was 0.451; in experiment [15], 0.54; in experiment [16], 0.0028; with Torsin-1A (Homo sapiens) [17], 0.761. Further, the figures for the composite z-score (with Torsin-1A (Homo sapiens) [18]; in experiment [19]) were 0.776 and -0.536, respectively. Moreover, the z-score is 2.01 in [7]; -2.25 (inactive) in experiment [9]; -3.76 (inactive) in experiment [11]; 1.19 (inactive) in experiment [12]; 1.19 (inactive) in experiment [13]; -1.97 (inactive) in experiment [14].
For `CC(C)(C)N1CC=CC23O[C@@H]4C=CCCOC(=O)C4[C@H]2C(=O)N(CCCO)[C@@H]3C1=O` (stereo not given in full), the composite z-score in [1] was -1.89; in experiment [2] it was -1.75; in [3] it was -0.491; in experiment [4], -1.66; in [5] it was -0.103; in [6], -0.464. Besides, the composite z-score with Lefty1 is -0.292; in [8], -1.96; in experiment [10], -0.213; in experiment [15], -1.33; in experiment [16], -0.23; with Torsin-1A (Homo sapiens) [17], -0.253. Further, the figures for the composite z-score (in the experiment with Torsin-1A (Homo sapiens) [18]; in experiment [19]) were -0.663 and 0.398, respectively. The z-score was -0.754 in [7]; -0.0881 (inactive) in [9]; -2.5 (inactive) in experiment [11]; -0.93 (inactive) in experiment [12]; 0.451 (inactive) in experiment [13]; -0.178 (inactive) in experiment [14].
